The list is not random: actives were taken first. Their share in the collection is about 12%.
LASV entry inh: qHTS for Inhibitors of binding or entry into cells for Lassa Virus | Lassa virus pseudotype entry inhibition, cell reporter | Potency, µM (highest dose often 37.9 µM), usual class: inhibitors | 300,000 compounds, 1.2% hits; calls by dose curve; tested in HEK293 cells; note: nearly all actives have a fitted effect of over 50% in size
CHX counter: Cycloheximide Counterscreen for Small Molecule Inhibitors of Shiga Toxin; cell reporter, cycloheximide protein synthesis inhibition counterscreen; max response, %; 300,000 compounds, 12% hits; AID 2314, 2010; in the data active = max response mostly above about 13%, no sharp cut-off; inactive = mostly below about 14%; note: read at 38.3 µM for the half of the compounds with a filed dose
Shiga inhibitor: A qHTS for Small Molecule Inhibitors of Shiga Toxin; Vero cells, Shiga toxin protein synthesis inhibition reporter; inhibition, % at 38.7 µM; 290,000 compounds, 9.2% hits; AID 2315, 2010; in the data active = inhibition mostly above about 28%, no sharp cut-off; inactive = mostly below about 43%
Marburg entry inh: qHTS for inhibitors of binding or entry into cells for Marburg Virus; Marburg virus pseudotyped entry inhibition, cell reporter; Potency, µM (titrated, usually from 37.8 µM), usual class: inhibitors; 300,000 compounds, 1.8% hits; AID 540276, 2011; calls by dose curve; tested in HEK293 cells
Large screens that a line does not name were inactive.

COc1ccc(-c2cc(C(=O)Nc3cccc(Cl)c3)no2)cc1	CHX counter 42.4, Shiga inhibitor 85.2 (no result: LASV entry inh, Marburg entry inh)
Cc1nc(Cl)sc1C(=O)Nc1cccc(C(F)(F)F)c1	Marburg entry inh inconclusive (no result: CHX counter, Shiga inhibitor)
Cc1ccc(C(=O)Nc2ccc(N3CCN(C)CC3)cc2)cc1	CHX counter 34, Shiga inhibitor 56, Marburg entry inh inconclusive
Cc1cccc2c(=O)c(C(=O)NCCc3ccccc3)c[nH]c12	none (no result: Shiga inhibitor)
COc1ccc(-c2csc(NC(=O)CSc3ccc(Br)cc3)n2)c(OC)c1	LASV entry inh 12.6µM, Marburg entry inh inconclusive
Fc1cccc(NC(=S)NCCc2ccccc2)c1	LASV entry inh inconclusive, CHX counter 45, Shiga inhibitor 96, Marburg entry inh inconclusive
COC1=C(CC=C(C)C)C2=C(CCC(=O)O2)CC1	none (no result: LASV entry inh, CHX counter, Shiga inhibitor)
O=C(CC(Nc1ccc(Cl)cc1)C(=O)O)c1ccccc1 (stereo not given)	CHX counter 54, Shiga inhibitor 42, Marburg entry inh inconclusive
CC(C)C(NC(=O)c1ccc(Cl)cc1)C(=O)NCC1CCCO1 (stereo not given)	none
CCCCNC(=O)Nc1nc2ccc(CC)cc2s1	CHX counter 34.4, Shiga inhibitor 73.2, Marburg entry inh inconclusive
O=[N+]([O-])c1ccc(N2CCN(c3ccccc3)CC2)cc1	none (no result: LASV entry inh, Marburg entry inh)
CC1(C)CC=CC(COC(=O)c2ccccc2C(=O)O)C1 (stereo not given)	none (no result: CHX counter, Shiga inhibitor)
O=S(=O)(NCCCCNS(=O)(=O)c1c(F)cccc1F)c1ccc2c(c1)OCCO2	none (no result: LASV entry inh, Marburg entry inh)
CCc1ccc(-c2cc(C(=O)Nc3c(C)n(C)n(-c4ccccc4)c3=O)c3ccccc3n2)s1	LASV entry inh inconclusive, Marburg entry inh inconclusive
Cc1cc(CNC(=O)[C@]2(C(F)(F)F)C[C@H](CCC3CCCCC3)CCCO2)nn1C	none (no result: LASV entry inh, Marburg entry inh)
COc1ccc(/C=C/c2cc(C(F)(F)F)on2)cc1	CHX counter 40, Shiga inhibitor 64, Marburg entry inh inconclusive
O=C(CSc1ccccn1)N/N=C/c1ccccc1[N+](=O)[O-]	CHX counter 38, Shiga inhibitor 38, Marburg entry inh inconclusive
O=C(NCc1ccccc1Cl)c1cnc(N2CCCCC2)c2ccccc12	none (no result: CHX counter, Shiga inhibitor, Marburg entry inh)
COC(=O)C(C)NC(=O)CNS(=O)(=O)c1ccc(F)cc1 (stereo not given)	none
CCCNC(=O)Nc1nc2ccccc2s1	CHX counter 51.5, Shiga inhibitor 87.5 (no result: LASV entry inh, Marburg entry inh)
COc1ccc(C(=O)N2CCCC(C(=O)N3CCN(c4ccccc4)CC3)C2)cc1 (stereo not given)	none
COc1cccc(C(=O)Nc2cc(OC)ccc2NC(=O)c2ccco2)c1	LASV entry inh inconclusive
O=C(Nc1ccc(N2CCCC2)c(Cl)c1)c1ccc(Br)o1	LASV entry inh inconclusive, CHX counter 41, Marburg entry inh inconclusive
CC1(C)CC(=O)C2=C(C1)N(c1cccc(Cl)c1)C(=O)NC2(C(F)(F)F)C(F)(F)F	none
C#CC(=O)N(c1cccc(OC)c1)C(C(=O)NC1CCCC1)c1cccs1 (stereo not given)	LASV entry inh inconclusive, Marburg entry inh 2.9µM
CC(C)c1ccc(NC(=O)Cn2c(=O)oc3ccccc32)cc1	Shiga inhibitor 32 (no result: LASV entry inh, Marburg entry inh)
CC1(C)CC(=O)C(CC(=O)NC2CCCc3ccccc32)C(=O)C1 (stereo not given)	none
COc1ccc(C(=O)c2cnc(C(C)C)n2C)cc1	CHX counter 16, Shiga inhibitor 82
CCOC(=O)Nc1nc(-c2ccc(Cl)cc2Cl)cs1	LASV entry inh inconclusive, CHX counter 23.6, Shiga inhibitor 77.6
O=S(=O)(c1ccc(Br)cc1)c1nc(-c2cccs2)oc1SCc1ccccc1F	none (no result: CHX counter, Shiga inhibitor)
CC(=O)C1CCC2C3CC=C4N(C)C(=O)CCC4(C)C3CCC12C (stereo not given)	none (no result: CHX counter, Shiga inhibitor)
S=C(Nc1ccccc1Cl)N(Cc1ccccc1)Cc1ccccn1	none
COc1ccccc1NC(=O)c1ccc(-c2ccccc2[N+](=O)[O-])o1	CHX counter 60, Shiga inhibitor 115, Marburg entry inh inconclusive (no result: LASV entry inh)
CCOC(=O)c1ccc(Oc2ccc(C(F)(F)F)cn2)cc1	CHX counter 29 (no result: LASV entry inh, Marburg entry inh)
CCCCC(=O)N(CCOC)c1nnc(-c2ccc(OC)cc2)s1	none
Cc1ccc2c(c1)N(CC(=O)NCCc1ccccc1)C(=O)c1cccnc1O2	none (no result: LASV entry inh, Marburg entry inh)
COCC(C)n1c(C)cc(C(=O)CSc2nnnn2-c2ccc(O)cc2)c1C (stereo not given)	LASV entry inh inconclusive, CHX counter 29, Shiga inhibitor 50, Marburg entry inh inconclusive
NS(=O)(=O)c1ccc(O)c(NC(=O)c2ccc([N+](=O)[O-])cc2)c1	CHX counter 22
O=c1cc(CSc2nnc(-c3ccccc3)o2)c2ccccc2[nH]1	CHX counter 10.4 (no result: LASV entry inh, Marburg entry inh)
O=C(N/N=C/c1ccc2ncccc2c1)c1ccco1	LASV entry inh 2.5µM, Marburg entry inh 1.3µM
O=[N+]([O-])c1ccc(N/N=C/c2c[nH]c3ccccc23)cc1	CHX counter 26.5, Shiga inhibitor 61.1

Source: PubChem BioAssay
